Hit rate of the full screen: of about 10,000 compounds, about 25 (0.2%) were called active.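 How the source made its calls: active means compound among top-ranked inhibitors of TNF-induced VCAM-1 adhesion protein staining, with the hit upheld by image or statistical review; inactive means the rest, including hits rejected on review.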 For the sample, actives were picked, then their nearest neighbours and some compounds at random.
assay: inhibitors of TNFa-induced VCAM-1 surface display, cell-based, plate reader, pooled HUVEC, TNFa stimulus (AID 454); settings: HUVEC TNFa-induced VCAM-1 surface immunofluorescence; stronger effect = higher value,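 compound tested at 5 µM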

Structure (SMILES)	inhibition
CN(C)S(=O)(=O)c1ccc(Oc2ccc(S(=O)(=O)N(C)C)cc2)cc1	inactive
CCOc1cc(C2Nc3ccccc3C(=O)N2c2ccccc2OC)ccc1O (configuration not stated)	inactive
CCNC(=O)C1CC(=O)N(Cc2ccc3c(c2)OCO3)C(=Nc2ccc(OCC)cc2)S1 (configuration not stated)	inactive
O=C(Cn1cc2c(n1)CCCCC2)N1CCc2ccccc21	inactive
CS(=O)(=O)c1ncc(Cl)c(C(=O)Nc2ccc(N3CCOCC3)cc2)n1	97.8% (active)
CCCC(=O)Nc1cccc(NC(=O)CN2CCN(c3ccccc3OC)CC2)c1	inactive
CS(=O)(=O)N1CCCC(C(=O)NCc2ccccc2Cl)C1 (configuration not stated)	inactive
CCOC(=O)c1ccccc1NC1CC(=O)N(c2ccccc2C)C1=O (configuration not stated)	inactive
Clc1ccc(OCc2nnc(SCCN3CCCCC3)n2Cc2ccco2)cc1	82.9% (active)
CCOC(=O)N1CCN(S(=O)(=O)c2cc(Cl)ccc2Cl)CC1	inactive
CC(=O)NC(CCS(C)(=O)=O)C(=O)Nc1cccc2ccccc12 (configuration not stated)	inactive
Cc1nnc(NC(=O)C2CCCO2)s1 (configuration not stated)	inactive
O=S(=O)(Cc1ccc(Cl)cc1)Nc1ccc2c(c1)OCO2	inactive
Cc1nnc(SCC(=O)NCc2ccccc2)s1	inactive
O=C(O)c1[nH]c2ccc(Cl)cc2c1CC(=O)N1CCN(C(=O)c2ccco2)CC1	inactive
Cc1nnc(SC(=O)N2c3ccccc3Sc3ccccc32)s1	92.2% (active)
Cc1ccccc1Nc1nc(N)nc(CSCc2c(C)noc2C)n1	inactive
CCOC(=O)c1cnc(-n2nc(C)cc2C)nc1N1CC(C)OC(C)C1 (configuration not stated)	inactive
O=S1(=O)C=C(Sc2nnc(-c3ccccc3)o2)c2ccccc21	inactive
C1=CC2CC1CC2CN1CCN(c2ccccc2)CC1 (configuration not stated)	inactive
O=C(COC(=O)c1ccco1)NCc1cccs1	inactive
COc1ccc(S(=O)(=O)N2CN(Cc3ccco3)c3nc4ccccc4nc32)cc1	inactive
CC(=O)N1CCN(c2ccc(N=Cc3c(O)n(Cc4ccccc4)c(=O)[nH]c3=O)cc2)CC1	inactive

Structure (SMILES)	inhibition
CC1CCN(C(=O)CN2C(=O)C(C)(C)Oc3ccc(C(=O)NC4CCCC4)cc32)CC1	inactive
CCCC1Cc2c(sc3ncnc(N)c23)CO1 (configuration not stated)	inactive
Cc1cc(C)n2nc[n+](C)c2n1	inactive
O=C1CC(N2CCOCC2)C(=O)N1c1ccccc1Cl (configuration not stated)	inactive
CC(=O)[C@H]1CC[C@H]2[C@@H]3CCC4=CC(=O)CC[C@]4(C)[C@H]3CC[C@]12C	96.7% (active)
OCCn1c(-c2ccc3c(c2)OCO3)csc1=Nc1ccccc1	inactive
Cc1cc(O)c(C2(C(F)(F)F)NCCNC2=O)cc1C (configuration not stated)	inactive
CCOCCn1c(CN2CCC(Cc3ccccc3)CC2)nc2c1c(=O)n(C)c(=O)n2C	inactive
Cn1cccc1Cc1nnc(SCC(=O)N2CCOCC2)n1-c1ccc(F)cc1	inactive
CC(C)n1c(=NC(=O)c2ccco2)c(C#N)cc2c(=O)n3ccccc3cc21	78.8% (active)
Nc1ncnc2nc(SCCN3CCCCC3)[nH]c12	inactive
CCOc1ccccc1N1CCN(c2nc3ccccc3nc2C(C#N)C(=O)OC)CC1 (configuration not stated)	inactive
COc1ccc2nc(CC(C)(C)CC(=O)O)c[n+]([O-])c2c1	inactive
CCCCc1c(O)nc(N2CCN(Cc3ccccc3)CC2)[nH]c1=O	inactive
O=C(Nc1ccc(-c2noc(-c3cccs3)n2)cc1)c1cccnc1	inactive
CCN(CC)C(=O)c1ccc(O)c(OC)c1	inactive
O=C(c1ccco1)N1CCN(c2c(-c3ccccc3)c3cc(Cl)ccc3[nH]c2=O)CC1	86.3% (active)
CCC(C)(C(=O)NC1CCCCC1)N(Cc1ccco1)C(=O)c1cnccn1 (configuration not stated)	inactive
Nc1nc(N2CCCCC2)nc(N(c2ccccc2)c2ccccc2)n1	inactive
COc1cccc(-c2nc(CS(=O)(=O)CC(=O)N3CCN(c4ccccn4)CC3)c(C)o2)c1	inactive
CC1=C(C(N)=O)C(c2ccc(Cl)cc2Cl)n2ncnc2N1 (configuration not stated)	inactive
O=C(NCC1CCCO1)c1ccc(C(=O)NCC2CCCO2)cc1 (configuration not stated)	inactive
Cc1cc(-n2c(C)cc(C(=O)CSc3nnnn3-c3ccc(Cl)cc3)c2C)no1	inactive

Structure (SMILES)	inhibition
CCOC(=O)c1sc(NS(=O)(=O)c2ccc(NC(C)=O)cc2)nc1C	inactive
Cc1nnc(SCCn2c(N3CC(C)CC(C)C3)nc3c2c(=O)n(C)c(=O)n3C)s1 (configuration not stated)	inactive
CN(C)/C=C(\C#N)c1nc2ccccc2[nH]1	inactive
COC(=O)c1ccc(CSc2nc3c(cnn3-c3ccc(F)cc3)c(=O)[nH]2)o1	inactive
Clc1cccc(-c2nnc3sc(-c4ccccc4)nn23)c1	inactive
COc1cc(CC(=O)Nc2ncc(C)s2)cc(OC)c1OC	inactive
CCOc1ccccc1NC(=O)CCSc1nc2n[nH]c(C)c2c(=N)n1-c1ccccc1Cl	inactive
CCOC(=O)c1cccc(NC2c3ccccc3C(=O)N2Cc2ccco2)c1 (configuration not stated)	inactive
COc1cc(C2Nc3cccc4cccc(c34)N2)cc(OC)c1O	73.4% (active)
CCCCn1nnnc1SCC(=O)N1CCN(C(=O)c2ccco2)CC1	inactive
Cc1cc2oc(=O)cc(CN3CCCCC3)c2cc1C(C)C	inactive
COc1ccccc1NC(=O)N1CCN(c2cccc(C(F)(F)F)c2)CC1	inactive
O=C(Nc1sccc1C(=O)NCc1ccco1)c1cccnc1	inactive
Cc1ccc(SC(C)c2nc(-c3ccccc3)no2)cc1 (configuration not stated)	inactive
CSc1ncc(Cl)c(C(=O)Nc2ccc(S(=O)(=O)N3CCOCC3)cc2)n1	inactive
CCc1ccccc1NC(=O)CN(c1cccc(OC)c1)S(C)(=O)=O	inactive
CS(=O)(=O)N1CCc2cc(C(=O)N3CCCCC3)ccc21	inactive
COCCn1c(COc2ccc(Cl)cc2)nnc1SCC(N)=O	inactive
CCOC(=O)CSc1nc2cccnc2n1-c1ccc(F)cc1	inactive
CCc1ccc2[nH]c(=O)c(C(c3nnnn3CC3CCCO3)N3CCN4CCCC4C3)cc2c1 (configuration not stated)	inactive
Cn1c(=O)c2c(nc(SCC(=O)NCc3ccc4c(c3)OCO4)n2Cc2ccccc2)n(C)c1=O	inactive

Source: PubChem BioAssay AID454 (Sanford-Burnham Center for Chemical Genomics, 2006)
